Here are results for 14 compounds from publication PMC5540273 (PLoS ONE, 2017).

For one test, the system named is T1, GRK2.
T1 construct: gene ADRBK1

For a further test, the system named is T2, GRK3.
T2 construct: gene ADRBK2

The test system of a further test is T3, HASPIN.
T3 construct: gene GSG2
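Also: kd values determined as follow-up on hits from a single-replicate KINOMEscan panel screen.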

As a reminder, the Kd is a measure of binding affinity in units of concentration. Low readings indicate a tighter complex, high ones a looser complex. `FC(F)(F)c1ccc(-c2nn3ncccc3c2-c2ccnc(Nc3cccc(C(F)(F)F)c3)n2)cc1` [GW828205] registered a Kd with FGFR2 above 10 µM.
On the same count and under the same terms, in the case of `CCC(CC)(CC)n1cnc2c(N)ncnc21` [SKF-97620] it was above 10 µM.
As for `COc1ccc(NC(=O)Nc2ccc(C)c(-c3ccc(C(=O)Nc4ccncc4)cc3)c2)cc1` [GSK1398475], in the test on FLT3, the dissociation constant (Kd) amounted to 2.2 µM.
In the case of `O=C(Nc1n[nH]c2nc(-c3ccco3)c(Br)cc12)c1ccc(CN2CCCC2)cc1.O=C(O)[C@H](O)[C@@H](O)C(=O)O` [SB-742352], the Kd in the test with FLT3 is 0.045 µM.
For `Cl.O=S(=O)(c1cccc(F)c1)c1ccc(Nc2ncnc3cc(Br)sc23)cc1Cl` [GSK306886], the Kd in the test on FLT4 is above 10 µM.
The compound `Cc1ccc(NC(=O)c2cccc(C#N)c2)cc1-c1ccc(C(=O)Nc2ccncc2)cc1` [GSK1398463] yielded a dissociation constant (Kd) in the test with FRK of 0.19 µM.
In the test on GAK, `CCc1nc(-c2cccc(N(C)S(=O)(=O)c3ccccc3)c2)c(-c2ccnc(Nc3ccc(N4CCN(C(C)=O)CC4)nc3)n2)s1` [GSK1645895] displayed an equilibrium dissociation constant (Kd) of 0.25 µM.
Still for that read-out and setting: as for `COC(=O)c1c(-c2ccccc2)c2cc(Cl)ccc2c(=O)n1Cc1ccc(S(C)(=O)=O)cc1`, the figure is above 10 µM.
For `CNc1nccc(-c2c(-c3ccc(F)cc3)ncn2C2CCN(C)CC2)n1` [SB-222903], the Kd in the test with GRK2 was above 10 µM.
`COc1ccc(NC(=O)c2ccc(-c3cc(-c4nnc(C)o4)ccc3C)cc2)cc1` [GW595885]: in the test on GRK3, the Kd is above 10 µM.
Regarding `Cn1cc(-c2ccc3c(c2)CCN3C(=O)Cc2cccc(C(F)(F)F)c2)c2c(N)ncnc21` [GSK2606414], the Kd with GRK4 is above 10 µM.
As to `Nc1nc(-c2cccnc2)c(-c2ccnc3ccccc23)s1` [GW684083], the affinity in the test on HASPIN, expressed as Kd, was 0.65 µM.
The same measure, in the same setting: as for `Cl.Cl.c1ccc(-c2cc3ccncc3cc2OC2CCNCC2)cc1` [GSK1122999], the figure is 0.09 µM.
In turn, `Nc1n[nH]c2nnc(-c3ccccc3)cc12` [SB-517389] yielded a Kd in the test on HIPK3 of 0.29 µM.
